Test systems include SR leukemia; RPMI-8226 leukemia; OVCAR-8 ovarian; OVCAR-5 ovarian; OVCAR-4 ovarian; SK-OV-3 ovarian; OVCAR-3 ovarian; HS 578T breast; NCI/ADR-RES ovarian; T-47D breast; BT-549 breast; MDA-MB-435 melanoma; SW-620 colon; MCF7 breast; HCT-116 colon; HCC-2998 colon; KM12 colon; IGROV1 ovarian.
Common to all, as to assay: NCI-60 one-dose screen, 48 h (100 = growth as untreated, 0 = no growth, -100 = all killed)
What all share (conditions): 10 µM

For nine compounds, growth results are on record in PubChem BioAssay (NCI).

About 83,000 compounds went through this panel and 20% of them were active in at least one assay; those are over-represented in the sample as a whole.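 Each cell line was grown in a 96-well plate and treated with one concentration of compound for 48 hours. Values below 10 were considered active.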 Values without a mark were called inactive. Calls of active or inactive are those of the source.

Consider `Cc1nc2cc(-n3c(-c4ccc(F)cc4)nc4ccccc4c3=O)ccc2n1Cc1ccccc1`, for which the growth in the assay with SR leukemia is -7.66% (active); with RPMI-8226 leukemia, 37.5%; with OVCAR-8 ovarian it was 13%; in the assay on OVCAR-5 ovarian it was 65.2%; in the assay with OVCAR-4 ovarian, -18.3% (active); with SK-OV-3 ovarian, 58.8%. Further, the growth in the assay with OVCAR-3 ovarian was -18.7% (active); in the assay with HS 578T breast, 5.86% (active); in the assay with NCI/ADR-RES ovarian, 6.09% (active); with T-47D breast, -29% (active); in the assay on BT-549 breast, 2.3% (active); with MDA-MB-435 melanoma, -32.6% (active). Also, the growth with SW-620 colon is 11.6%; with MCF7 breast, -24.9% (active); with HCT-116 colon, -18.8% (active); in the assay with HCC-2998 colon, 61.7%; in the assay with KM12 colon, 18.7%.
With `CCOC(=O)C(CCC1=NC(C)(C)CC(C)O1)C(=O)OCC` (configuration not stated), the growth is 68.6% in the assay on SR leukemia; 111% in the assay with RPMI-8226 leukemia; 85.5% in the assay on OVCAR-8 ovarian; 90.6% in the assay on OVCAR-4 ovarian; 101% in the assay with SK-OV-3 ovarian; 96.2% in the assay with IGROV1 ovarian. The growth in the assay with OVCAR-3 ovarian was 107%; in the assay with HS 578T breast, 95.3%; in the assay on NCI/ADR-RES ovarian, 83%; in the assay with T-47D breast, 102%; with BT-549 breast, 88.9%; in the assay on MDA-MB-435 melanoma, 104%. Also, the growth was 56.7% with SW-620 colon; 72.8% in the assay on MCF7 breast; 46% in the assay with HCT-116 colon; 98.8% with HCC-2998 colon; 94.4% in the assay on KM12 colon.
Turning to `CCOC(=O)c1sc(NC(=O)c2cc(OC)c(OC)c(OC)c2)nc1C`, the growth is 79% with SR leukemia; 83% in the assay with RPMI-8226 leukemia; 99.3% in the assay on OVCAR-8 ovarian; 108% with OVCAR-5 ovarian; 113% in the assay on OVCAR-4 ovarian; 152% in the assay on SK-OV-3 ovarian. The growth in the assay on OVCAR-3 ovarian is 103%; with HS 578T breast it was 80.8%; with NCI/ADR-RES ovarian, 103%; with T-47D breast, 118%; in the assay with MDA-MB-435 melanoma it was 102%; in the assay with SW-620 colon, 98.1%. The growth in the assay on MCF7 breast is 87.5%; in the assay on HCT-116 colon, 111%; in the assay with KM12 colon it was 99.3%.
On to `Nc1nsc(C(=O)c2ccc(O)cc2)n1`, for which the growth with SR leukemia was 99.2%; with RPMI-8226 leukemia it was 90.7%; with OVCAR-8 ovarian, 91.1%; in the assay with OVCAR-5 ovarian, 93.6%; with OVCAR-4 ovarian, 105%; in the assay on SK-OV-3 ovarian it was 92.8%. Also, the growth was 95.2% in the assay on OVCAR-3 ovarian; 98.1% in the assay on HS 578T breast; 103% in the assay with NCI/ADR-RES ovarian; 94.2% in the assay on T-47D breast; 102% in the assay with BT-549 breast; 108% in the assay on SW-620 colon. The growth in the assay on MCF7 breast is 99.3%; with HCT-116 colon it was 94.8%; with HCC-2998 colon, 98.7%; in the assay on KM12 colon it was 100%.
As to `COc1c(C)c(C)c(OC)c2c1[nH]c(=O)c1c3cccnc3cn21`, the growth in the assay with SR leukemia is 94.8%; with RPMI-8226 leukemia, 108%; in the assay with OVCAR-8 ovarian, 111%; in the assay on OVCAR-5 ovarian, 122%; in the assay with SK-OV-3 ovarian it was 103%; with OVCAR-3 ovarian, 104%. The growth with HS 578T breast was 99.5%; with NCI/ADR-RES ovarian it was 110%; with T-47D breast, 94.9%; in the assay on BT-549 breast, 124%; with MDA-MB-435 melanoma it was 110%; in the assay with SW-620 colon it was 99.3%. Besides, the growth in the assay on MCF7 breast is 88.5%; in the assay on HCT-116 colon it was 104%; with HCC-2998 colon, 120%; in the assay with KM12 colon, 106%.
In the case of `CC(=O)c1c(O)cc2c3c1OC(C)(C)C1CCC(C)(CC31)O2` (configuration not stated), the growth in the assay with SR leukemia was 86.7%; with RPMI-8226 leukemia it was 54.4%; in the assay with OVCAR-8 ovarian, 86.3%; in the assay with OVCAR-5 ovarian, 97.7%; in the assay on OVCAR-4 ovarian, 89.6%; in the assay with SK-OV-3 ovarian, 97.6%. The growth was 93.8% with OVCAR-3 ovarian; 115% with HS 578T breast; 89.6% in the assay with NCI/ADR-RES ovarian; 66.4% in the assay on T-47D breast; 90.8% in the assay with BT-549 breast; 104% with MDA-MB-435 melanoma. For the same compound, the growth with SW-620 colon was 107%; with MCF7 breast, 119%; in the assay with HCT-116 colon it was 86.8%; in the assay with HCC-2998 colon, 115%; in the assay on KM12 colon, 94.8%.
As to `N=C(N)c1ccc(-c2ccc(-c3cccs3)s2)nc1`, the growth is -9.12% (active) with SR leukemia; -24.2% (active) in the assay with RPMI-8226 leukemia; 55.7% with OVCAR-8 ovarian; 34.7% in the assay on OVCAR-4 ovarian; 63.4% in the assay with SK-OV-3 ovarian; 70.4% with IGROV1 ovarian. In addition, the growth with OVCAR-3 ovarian is 38.6%; in the assay on HS 578T breast, 80.1%; with NCI/ADR-RES ovarian, 84.8%; with T-47D breast, 43%; in the assay on BT-549 breast it was 91%; in the assay on MDA-MB-435 melanoma it was 44.5%. Further, the growth was 22.4% with SW-620 colon, 17.8% in the assay with MCF7 breast, 18.5% in the assay with HCT-116 colon and -52.7% (active) in the assay on HCC-2998 colon.
With `CCc1c(C(=O)NCc2c(O)ccc3cccc(O)c23)[nH]c(C)c1C(C)=O`, the growth was 30.5% in the assay on SR leukemia; 15.3% in the assay on RPMI-8226 leukemia; 38.4% in the assay on OVCAR-8 ovarian; 90.4% in the assay on OVCAR-5 ovarian; 27.6% with OVCAR-4 ovarian; 62.2% with SK-OV-3 ovarian. Also, the growth with OVCAR-3 ovarian was 12.6%; in the assay on HS 578T breast, 35%; in the assay on NCI/ADR-RES ovarian it was 29.2%; in the assay on T-47D breast, 9.15% (active); in the assay on BT-549 breast it was 34.5%; in the assay on MDA-MB-435 melanoma it was 35.1%. In addition, the growth in the assay with SW-620 colon is 68.7%; with MCF7 breast, 11.6%; in the assay on HCT-116 colon, 42.3%; in the assay with HCC-2998 colon, 47.9%; in the assay on KM12 colon it was 31.2%.
As to `COCc1cc2c(cc1Br)OCO2`, the growth in the assay on SR leukemia was 106%; with RPMI-8226 leukemia, 95.1%; in the assay with OVCAR-8 ovarian, 98.8%; in the assay with OVCAR-5 ovarian, 92.5%; in the assay with OVCAR-4 ovarian, 111%; in the assay with SK-OV-3 ovarian, 95.3%. The growth in the assay on OVCAR-3 ovarian was 111%; with NCI/ADR-RES ovarian, 88.7%; in the assay on T-47D breast it was 98.4%; with BT-549 breast it was 105%; with MDA-MB-435 melanoma, 108%; with SW-620 colon it was 103%. Also, the growth is 96.4% in the assay with MCF7 breast, 98.6% in the assay with HCT-116 colon, 95.9% in the assay on HCC-2998 colon and 104% in the assay on KM12 colon.
